PfGluPho inh: PfG6PD (Plasmodium falciparum) enzyme inhibition; 350,000 tested, 0.78% active; inhibition, % at 20 µM; PfGluPho enzyme, NADPH resazurin-diaphorase fluorescence; AID 504690;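 active means inhibition reaching at least a set limit at 20 µM in the primary screen, cut at about 59% in these data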;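 further: 0% = DMSO wells with substrate and 100% = DMSO wells lacking glucose-6-phosphate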
APOBEC3G inh: APOBEC3G (human) deaminase inhibition; Q9HC16; recombinant A3G, ssDNA deamination FAM/TAMRA fluorescence; inhibition, % at 20 µM; 330,000 tested, 0.28% active;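 active means inhibition of at least 40% at 20 µM, with no more than 30% in the related APOBEC3A deaminase screen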;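 further: plate controls were DMSO wells with A3G for no effect and wells lacking A3G enzyme for full effect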
Target sequence (Q9HC16 whole entry, looked up): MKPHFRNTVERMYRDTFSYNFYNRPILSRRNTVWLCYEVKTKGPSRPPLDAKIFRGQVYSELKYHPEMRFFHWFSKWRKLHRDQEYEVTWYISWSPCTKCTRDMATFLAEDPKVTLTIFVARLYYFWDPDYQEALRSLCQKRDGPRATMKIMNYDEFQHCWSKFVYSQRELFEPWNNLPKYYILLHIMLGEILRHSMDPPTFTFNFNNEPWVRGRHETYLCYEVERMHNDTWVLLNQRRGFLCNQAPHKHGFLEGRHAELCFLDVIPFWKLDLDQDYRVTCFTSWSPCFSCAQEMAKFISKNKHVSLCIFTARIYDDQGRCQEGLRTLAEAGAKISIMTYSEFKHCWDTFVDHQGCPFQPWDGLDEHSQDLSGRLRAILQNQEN
CR mimetic SO: lowers age-related superoxide in aged yeast cells. superoxide response (% of plate mean), % at 10 µM. 330,000 tested, 0.18% active. AID 2690. S. cerevisiae aged cells, superoxide DHE fluorescence; active compounds read low;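 active means superoxide response under a set limit, about three screen SD below normal, cut at about 65% in these data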;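 further: yeast aged for seven days with compound at 30 °C before DHE staining; 100% = average MFI of all compound-treated wells on the plate with controls excluded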
PfM18AAP inh-1: blocks P. falciparum M18 aspartyl aminopeptidase | recombinant PfM18AAP, H-Glu-NHMec fluorogenic cleavage | inhibition, % at 7.35 µM | 290,000 tested, 1.2% active;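 active means inhibition above the campaign mean inhibition over all tested compounds plus 3 SD, cut at about 28% in these data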;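 further: 0% = plate median of test compound wells and 100% = 2 mM ZnCl2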
A3A deaminase: inhibitors of human APOBEC3A DNA deaminase. P31941. recombinant A3A, FAM/TAMRA ssDNA deamination fluorescence. inhibition, % at 20 µM. 330,000 tested, 0.41% active. AID 493011;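 active means at least 40% inhibition at 20 µM here, with at most 30% in a related deaminase screen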;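 further: plate controls were A3A with DMSO for no effect and wells lacking A3A enzyme for full effect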
Target sequence (P31941 whole entry, looked up): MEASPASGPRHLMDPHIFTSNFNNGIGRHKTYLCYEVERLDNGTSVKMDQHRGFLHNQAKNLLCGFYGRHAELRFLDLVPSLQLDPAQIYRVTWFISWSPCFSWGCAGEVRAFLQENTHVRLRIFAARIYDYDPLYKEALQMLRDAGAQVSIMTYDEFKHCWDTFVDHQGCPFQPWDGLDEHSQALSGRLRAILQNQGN
PfM18AAP inh-2: PfM18AAP inhibition, confirmation; shares compounds with PfM18AAP inh-1; 2,400 tested, 28% active; recombinant PfM18AAP, H-Glu-NHMec fluorogenic cleavage; inhibition, % at 7.35 µM;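 active means mean inhibition over replicate wells above the hit cutoff set for the earlier primary screen, cut at about 29% in these data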;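 further: 0% = median of test compound wells and 100% = 2 mM ZnCl2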
CTSL1 confirm: Cathepsin L (human) inhibition, confirmation; 2,400 tested, under 10 active; inhibition, % at 5.96 µM; purified cathepsin L1, Z-Leu-Arg-MCA fluorescence; shares compounds with PfM18AAP inh-1; AID 2178;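 active means average inhibition across replicates above the hit cutoff set in the earlier primary screen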;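 further: 0% = median of test compound wells and 100% = Z-Phe-Ala-diazomethylketone 1 µM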
CR mimetic CP: yeast aging superoxide inhibition, cherry pick confirmation; shares compounds with CR mimetic SO; S. cerevisiae aging, superoxide DHE fluorescence; active compounds read low; superoxide response (% of plate), % at 10 µM; 850 tested, 1% active; AID 434994;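 active means superoxide signal below 65% of the plate average of sample wells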;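 further: cells aged with compound for 7 days at 30 degrees C before staining; 100% equals mean DHE fluorescence of all compound wells on the plate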
DHE counter: compound alters DHE oxidation or fluorescence in yeast; shares compounds with CR mimetic SO; S. cerevisiae BY4741, flow cytometry; active compounds read low; fluorescence response, % at 10 µM; 850 tested, under 10 active; AID 435000;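 active means fluorescence response below 15%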;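 further: percent of the mean fluorescence averaged over all compound wells on the plate; lower means stronger quenching of DHE signal or ROS scavenging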
A3A conf: APOBEC3A (human) deaminase inhibition, confirmed; shares compounds with A3A deaminase; recombinant A3A, ssDNA deaminase UDG fluorescence assay; inhibition, % at 20 µM; 1,400 tested, 63% active; AID 493151;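 active means inhibition reaching a set limit, 80% of the first screen's cutoff, at 20 µM in any replicate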;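 further: plate controls were DMSO wells with A3A for no effect and wells lacking A3A enzyme for full effect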
PfGluPho conf: PfG6PD inhibition, single-dose confirmed | shares compounds with PfGluPho inh | recombinant PfGluPho, NADPH-diaphorase-resazurin fluorescence | inhibition, % at 20 µM | 2,400 tested, 34% active | AID 504753;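 active means inhibition of at least 50% at 20 µM in any single replicate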;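 further: 0% = DMSO with substrate and 100% = DMSO lacking glucose-6-phosphate substrate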
Diaphorase 10uM: counter-screen for P. falciparum G6PD inhibitors: diaphorase inhibitors, oxidizers. diaphorase-coupled resazurin reduction, fluorescence, NADPH 10 uM. 820 tested, 39% active. shares compounds with PfGluPho inh. inhibition, % at 20 µM. AID 504862;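 active means average inhibition reaching 50% or more with the compound at 20 µM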;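 further: resorufin red fluorescence formed as diaphorase reduces resazurin using NADPH; 0% = DMSO with enzyme and 100% = DMSO without enzyme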
Diaph ctr 30uM: diaphorase inhibition or oxidation at 30 uM NADPH | shares compounds with PfGluPho inh | inhibition, % at 20 µM | 820 tested, 29% active | Diaphorase/resazurin coupled assay, resorufin fluorescence;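 active means inhibition averaging 50% or more, tested at 20 µM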;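 further: 0% = DMSO with enzyme and 100% = DMSO wells lacking diaphorase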
* marks the source's active call; other numbers are inactive results; . = no result given. The list is not random: actives were taken first. Their share in the collection is about 2.4%.

SMILES	PfGluPho inh	APOBEC3G inh	CR mimetic SO	PfM18AAP inh-1	A3A deaminase	PfM18AAP inh-2	CTSL1 confirm	others
O=C1CN=C(c2ccccc2)c2cc(Cl)ccc2N1	-6	2	94	.	5	.	.
O=C1C2CCN(CC2)C1Cc1ccccc1O (stereo not given)	-22	-2	90	-2	7	.	.
CN1CCN(c2ccc(N)cc2Cl)CC1	14	-3	111	3	2	.	.
C[N+]1(C)[C@@H]2CC[C@H]1CC(OC(=O)[C@@H](CO)c1ccccc1)C2 (stereo not given in full)	15	20	85	44*	67*	33*	-2	A3A conf=87*
CCOC(C(=O)OCCC[N+](C)(CC)CC)(c1ccccc1)c1ccccc1	-20	4	92	1	5	.	.
O=c1c2ccccc2[se]n1-c1ccccc1	127*	91	132	94*	43	96*	-2	PfGluPho conf=113*;Diaphorase 10uM=-23;Diaph ctr 30uM=-5
CN1C2c3ccccc3C3C4c5ccccc5C(C31)C(C2[N+](=O)[O-])N4C (stereo not given)	0	-11	93	1	-3	.	.
O=[N+]([O-])CCO	1	-11	116	.	-1	.	.
NNc1n[nH]c(=S)n1N	37	-5	96	42*	-4	40*	3
N#Cc1c(/N=C/c2c(O)n(Cc3ccco3)c(=O)[nH]c2=O)sc2c1CCCC2	5	35	95	37*	55	-43	-4
CC1CC2CC(=O)CCC2(C)C2CCC3(C)C(O)CCC3C12 (stereo not given)	-1	.	.	.	.	.	.
C[C@]12CC[C@@H]3c4ccc(O)c(O)c4CC[C@H]3[C@@H]1CC[C@@H]2O	100*	64*	90	57*	-1	92*	-4	PfGluPho conf=93*;Diaphorase 10uM=8;Diaph ctr 30uM=23
Clc1ccc(N2CC2c2ccncc2)cc1 (stereo not given)	-9	-5	105	2	-3	.	.
Cc1c(CCN)ccc2c1[nH]c1ccccc12	0	-9	65*	3	-5	.	.
CN1CC[C@@]2(C)c3cc(O)ccc3N(C)C2O1 (stereo not given in full)	64*	-12	92	.	-7	.	.
Cn1cc(/C=C2\C(=O)NC(=O)N(c3ccccc3)C2=O)c2ccccc21	-1	-7	90	35*	-6	39*	1
CC(C)OP(=O)(OC(C)C)C(NCc1ccccc1)c1ccccc1 (stereo not given)	-2	-11	100	4	2	.	.
CCc1ccc(N2C(=O)NC(=O)/C(=C\c3cc(C)n(-c4cc(C(=O)O)cc(C(=O)O)c4)c3C)C2=O)cc1	-20	50	158	32*	85	-22	-1
CC(=O)c1ccc2c(c1)C1C(Cl)C(Sc3ccccc3[N+](=O)[O-])CC1C(c1ccccc1[N+](=O)[O-])N2 (stereo not given)	59*	-11	112	19	-7	.	.
O=C1NC(=O)C2C1C1(Cl)C(Cl)=C(Cl)C2(Cl)C1(Cl)Cl (stereo not given)	-14	.	.	.	.	.	.
C/C(=C\c1ccc(N(C)C)cc1)[N+](=O)[O-]	1	-2	80	12	1	.	.
CCOc1ccc(C2SCC(=O)Nc3c2c(=O)[nH]n3C2CCCCCC2)cc1 (stereo not given)	5	-10	62*	0	-6	.	.	CR mimetic CP=105;DHE counter=96
CC1=C(C(=O)O)N2C(=O)[C@@H](NC(=O)CCCC(=O)O)[C@H]2SC1	39	-6	92	36*	-3	15	3
CN1C(=O)/C(=C/c2ccc(Cl)s2)C(=O)NC1=S	63*	.	105	9	.	.	.
O=C(O)Cn1cc(C=C2C(=O)NC(=O)NC2=O)c2ccccc21	12	-11	93	27	-3	.	.
SMILES	PfGluPho inh	APOBEC3G inh	CR mimetic SO	PfM18AAP inh-1	A3A deaminase	PfM18AAP inh-2	CTSL1 confirm	others
CCCCCCCCc1ccc(O)cc1	-16	-10	99	.	-4	.	.
CN1CCN2c3ccc(N)cc3CC3(C(=O)NC(=O)NC3=O)C2C1 (stereo not given)	7	.	.	44*	.	-45	2
Cc1ccc(N2C(=O)NC(=O)/C(=C\c3cc(C)n(-c4ccc(C(=O)O)cc4)c3C)C2=O)cc1	0	0	119	15	7	.	.
Cc1ccc(OC(=O)N(C)C[C@H]2OCc3cnnn3CCCC(=O)N([C@H](C)CO)C[C@@H]2C)cc1	-4	.	.	.	.	.	.
CCN(CC)C(=O)c1ccc(NC(=O)COc2ccccc2F)cc1	-4	-9	113	-1	-2	.	.
CN1C(=O)C(Cc2ccc3c(c2)OCO3)C(=O)N(C)C1=O	.	-1	106	34*	-1	0	-3
CSCCC(NC(=O)CCC(=O)OC1CC[C@H]2[C@@H]3CC[C@H]4CC(=O)CC[C@]4(C)[C@H]3CC[C@]12C)C(=O)O (stereo not given in full)	-14	-11	97	-2	-6	.	.	CR mimetic CP=83;DHE counter=105
COC(=O)C(O)(c1ccc(N=Cc2ccccc2O)c(C)c1)C(F)(F)F (stereo not given)	-14	-7	76	3	-4	.	.
O=C(Cn1cc(C=C2C(=O)NC(=O)NC2=O)c2ccccc21)NCC1CCCO1 (stereo not given)	7	-5	90	32*	0	.	.
C=CCOC(=O)C1C(C(=O)O)C2(Cl)C(Cl)=C(Cl)C1(Cl)C2(Cl)Cl (stereo not given)	-17	.	.	.	.	.	.
